Assay results from PubChem BioAssay (NCATS).
Values joined by “and” are separate entries in the source; they are usually repeats but may differ in a detail not shown here. Identical values can stand only once. Inconclusive results are not listed. Some compounds were tested as several samples or in several runs, with calls that do not always agree. Active and inactive are the calls of the source. The call rests on the fitted dose curve; in most records, active means well fitted inhibition curve with a large enough effect; inconclusive means small, poorly fitted or top-dose-only effect; inactive means flat fitted curve, though single readings scatter.

The molecules below were run on HEK293 (assay: Cytotoxic Profiling of Annotated Libraries Using Quantitative High-Throughput Screening (AID 1296008; further: nearly all actives have a fitted effect of over 60% in size)). Settings: Five cell lines viability, CellTiter-Glo ATP luminescence, 48-72 h; max response: stronger effect = lower value.
Description: Cell-based phenotypic screening is a commonly used approach to discover biological pathways, novel drug targets, chemical probes and high-quality hit-to-lead molecules. Many hits identified from high-throughput screening campaign are ruled out through a series of follow-up potency, selectivity/specificity, and cytotoxicity assays. Prioritization of molecules with little or no cytotoxicity for a more in-depth downstream evaluation influence the future direction of projects, so cytotoxicity profiling of the screening libraries at early stage is essential for increasing the likelihood of candidate success. […] For the annotated library, we also examined the primary targets and mechanistic pathways regularly associated with cell death. To our knowledge, this is the first study to use high-throughput screening to profile large libraries for cytotoxicity assessment in both normal and cancer cell lines. In summary, the results generated here constitutes a valuable resource for the scientific community and provides insight on identifying cytotoxic compounds with particular mechanisms of action, and prioritizing compounds with suitable cytotoxicity profile for further evaluation.
A pintool (Kalypsys) was used to transfer 23 nL of compound solution to the 1536-well assay plates. After 48 or 72 hr incubation at 37 degree Celsius, 5% CO2 and 95% humidity, 2.5 uL of CellTiter-Glo (Promega) was dispensed into each well using a dispenser (Aspect Automation, St. Paul, MN) with solenoid valves (Lee Valves, Westbrook CT). Plates were left at room temperature for 10 min before imaging the ATP-coupled luminescence using a ViewLux microplate imager (PerkinElmer, Waltham, MA).
On the % scale 0 is the no-effect control and ±100 the full control effect; potency means the concentration at half of the fitted maximal effect.

SMILES | max response | Potency | outcome
CCNC(=O)CCCC=CC[C@@H]1[C@H](C=CC(O)CCc2ccccc2)[C@@H](O)C[C@@H]1O (stereo not given in full) | -24.5% (inactive) | – | –
O=C(O)CCC=CCC[C@@H]1[C@H](N2CCCCC2)[C@@H](O)C[C@@H]1OCc1ccc(-c2ccccc2)cc1 | -1.41% (inactive) | – | –
Cc1c(C(=O)Nc2ccc(N3C[C@@H](C)O[C@@H](C)C3)nc2)cccc1-c1ccc(OC(F)(F)F)cc1 | – | 5.26 µM (active) | –
CC(C)N(CCCNC(=O)Nc1ccc(C(C)(C)C)cc1)C[C@H]1O[C@@H](n2cc(Br)c3c(N)ncnc32)[C@H](O)[C@H]1O | – | 18.7 µM (active) | –
CN1[C@H]2CC[C@H]1CC(OC(=O)c1c[nH]c3ccccc13)C2 (stereo not given in full) | -1.65% (inactive) | – | –
Cc1cnc(-c2cc(N3CCN(C(=O)CCS(C)(=O)=O)CC3)ncc2Cl)c(C)c1 | 2.19% (inactive) | – | inactive
NS(=O)(=O)c1cc(Cl)c(Cl)c(S(N)(=O)=O)c1 | 0.982% (inactive) | – | inactive
CCC(=O)NCC[C@@H]1CCc2ccc3c(c21)CCO3 | -0.876% (inactive) | – | –
O=C(NCCCCN1CCOCC1)c1cc2ccccc2o1 | -14.9% (inactive) | – | –
CN(C(Cc1ccc(OS(=O)(=O)c2cccc3cnccc23)cc1)C(=O)N1CCN(c2ccccc2)CC1)S(=O)(=O)c1cccc2cnccc12 (stereo not given) | – | 5.26 µM (active) | –
CC(C)CNc1ccnc(NCc2csc(-c3ccccc3)n2)n1 | – | 5.26 µM (active) and 1.64 µM (active) | –
COc1nccc(-c2c(-c3ccc(F)cc3)ncn2C2CCC(O)CC2)n1 (stereo not given) | -17.3% (inactive) | – | inactive
CNC(=O)c1cc(Oc2ccc(NC(=O)Nc3ccc(Cl)c(C(F)(F)F)c3)c(F)c2)ccn1 | – | 7.43 µM (active) | –
O=C(c1ccc(F)c(F)c1Nc1ccc(I)cc1F)N1CC(O)([C@H]2CCCCN2)C1 | – | 26.4 µM (active) | –
NC(=O)c1nnn(Cc2cc(Cl)c(C(=O)c3ccc(Cl)cc3)c(Cl)c2)c1N | – | 20.9 µM (active) | –
O=C(Nc1cccc2c(=O)cc(-c3nn[nH]n3)oc12)c1ccc(OCCCCc2ccccc2)cc1 | – | 18.7 µM (active) | –
CCN1CCN(c2ccc(Nc3cc(N(C)C(=O)Nc4c(Cl)c(OC)cc(OC)c4Cl)ncn3)cc2)CC1 | – | 16.4 µM (active) | –

SMILES | max response | Potency | outcome
Cc1ccc(NC(=O)c2ccc(CN3CCN(C)CC3)cc2)cc1Nc1nc(-c2cccnc2)cs1 | – | 8.33 µM (active) | –
Cc1nn(Cc2ccccc2Cl)c(C)c1CN(C)CC(O)COc1ccc(Cl)cc1 (stereo not given) | – | 18.7 µM (active) | –
OC[C@H]1O[C@@H](Oc2ccc(O)cc2)[C@H](O)[C@@H](O)[C@H]1O | 3.31% (inactive) | – | –
CN1CCC(COc2cnc(-c3cccc(Cn4nc(-c5cccc(C#N)c5)ccc4=O)c3)nc2)CC1 | – | – | inactive
OCCn1cc(-c2ccc3c(c2)CCC3=NO)c(-c2ccncc2)n1 | 2.25% (inactive) | – | –
NC1(C(=O)N[C@@H](CCO)c2ccc(Cl)cc2)CCN(c2ncnc3[nH]ccc23)CC1 | – | 469 nM (active) and 517 nM (active) | –
Cc1cc(C(C)Nc2ccccc2)c2nc(N3CCOCC3)cc(=O)n2c1 (stereo not given) | -5.74% (inactive) and -23.1% (inactive) | – | –
CN1c2ccccc2C(=O)N2CCc3c([nH]c4ccccc34)C21 (stereo not given) | -2.28% (inactive) | 1.64 µM (active) | –
COc1ccc(-c2ccc3ncc4c(c3c2)n(-c2ccc(N3CCNCC3)c(C(F)(F)F)c2)c(=O)n4C)cn1 | -112% (inactive) | 0.0092 µM (active) | –
O=C(O)c1ccc(O)c2ncc(N3CCOCC3)cc12 | 4.93% (inactive) | – | –
CNC(=O)c1c(-c2ccc(F)cc2)oc2cc(N(CCO)S(C)(=O)=O)c(C3CC3)cc12 | – | – | inactive
CN1C(=O)C(Cc2c[nH]c3ccccc23)NC1=S (stereo not given) | 1.8% (inactive) | – | inactive
O=c1[nH]nc(OCCCc2ccc(Cl)cc2)c(NCc2cccnc2)c1Br | – | 3.32 µM (active) and 7.31 µM (active) | –
NC[C@H]1O[C@H](O[C@@H]2[C@@H](O)[C@@H](O[C@H]3O[C@H](CO)[C@@H](O)[C@H](N)[C@@H]3O)[C@H](N)C[C@@H]2N)[C@H](O)[C@@H](O)[C@H]1O | -2.16% (inactive) | – | –
COc1cc2nccc(Oc3ccc(NC(=O)Nc4cc(C)on4)c(Cl)c3)c2cc1OC | – | 13.2 µM (active) | –
C[C@@H](O)[C@H]1C(=O)N2C(C(=O)OCOC(=O)C(C)(C)C)=C(SC3CN(C4=NCCS4)C3)[C@H](C)[C@H]12 | – | – | inactive
O=C(O)C1=NC(C(=O)O)CC(C=CN2c3cc(O)c(OC4OC(CO)C(O)C(O)C4O)cc3CC2C(=O)O)=C1 (stereo not given) | – | – | inactive
